AC50 and outcome data for 40 molecules are collected here from PubChem BioAssay (EPA / NIEHS).

Active and inactive are the calls of the source. Rule for the calls: active = hit-call score of the fitted dose curve at least 0.9, where 1 is the maximum; inactive = score below 0.9.

Read-out in this assay: matrix metalloproteinase-10 (MMP10), MMP10 (gene 4319)
Nature of the assay: LTEA_HepaRG_MMP10: Life Technologies and Expression Analysis (LTEA) Assay for matrix metalloproteinase-10 (MMP10) using HepaRG (AID 2283517). Conditions: mRNA level, 48 h; actives raise or lower the signal. The method, then: LTEA_HepaRG is a cell based, multiplexed-readout assay that uses HepaRG, a human liver cell line, with measurements taken at 48 hours after chemical dosing on a 96-well plate.LTEA_HepaRG_MMP10 is one of 102 assay component(s) measured in the LTEA HepaRG cell culture assay. It is a marker of Fibrosis.Data from the assay component LTEA_HepaRG_MMP10 was analyzed into 1 endpoint. This assay endpoint, LTEA_HepaRG_MMP10, was analyzed with bidirectional fitting relative to DMSO as the negative control and baseline of activity. Using a type of inducible reporter, measures of mRNA induction for gain or loss-of-signal activity can be used to understand regulation of transcription factor activity. To generalize the intended target to other relatable targets, this assay endpoint is annotated to the protease intended target family, where the subfamily is matrix metalloproteinase.
A total of 1060 chemcials from the ToxCast library were tested in eight-point concentration-response experiments. Cell culture and cytotoxicity assays were conducted at Thermo Fisher Scientific's Custom Services facility (Madison, WI). A single lot of human HepaRG cells (Thermo Fisher Scientific, Frederick, MD) was used for the cell culture experiments. 96-well format collagen type I coated plates of human HepaRG cells were prepared using established methods. Briefly, cryopreserved HepaRG cells were thawed, plated at a density of approximately 100,000 cells/well in HepaRG Thaw, Plate, and General Purpose media (HPRG770, Thermo Fisher Scientific), and incubated for 48 hours. 0.5% DMSO was selected as vehicle control to balance the requisite need of DMSO in HepaRG cultures to maintain differentiation (for example, baseline metabolism, proportions of hepatocytes vs. cholangiocytes), while enabling further hepatic receptor pathway activation (for example, PXR and CAR) in response to chemical exposure. 48 hours after plating, the culture medium was replaced with HepaRG Serum-Free Incudtion Media. Cells were exposed to each test chemical in duplicate and maintained in CO2 incubators for another 48 hours. Chemical plates were thawed to room temperature and 200x concentrations of treatment groups were prepared. 8-point conentration-reponse curves were made with the highest exposure at 100 uM, followed by half-log dilutions, all in 0.5% DMSO. Each test plate contained variouse controls, induction positive controls (1mM phenobarbital), cytotoxicity positive controls ([…] aflatoxin B1), vehicle controls (0.5% DMSO), and total lysis controls (0.5% DMSO). Cell morphology images were taken using an Essen IncuCyte FLR automated microscope, with six 96-well plates imaged in about 24 minutes. Images were captured and exported and JPEG files. Spent culture media was transfered to black-well plates for the LDH assay, and remaining media was sorted at -80 C for later use. Cells were treated with RLT buffer and frozen until shipped for gene expression analysis. Total RNA was isolated from the cell suspension in 75 uL of Buffer RLT (Qiagen, Germantown, MD 20874) by Quintiles/Expression Analysis (Durham, NC) using a custom isolation procedure. Total RNA from each plate well was transferred to a preamplification plate. Fluidigm's 96.96 Dynamic ArrayTM (Fluidigm, Amsterdam, the Netherlands) technology was used for gene expression analyses by quantitative reverse transcription polymerase chain reaction (qRT-PCR, performed by Quintiles/Expression Analysis, Durham, NC)89. Standard TaqManTM Assays (Applied Biosystems/ThermoFisher Scientific, Foster City, CA) were used to assess the expression of 93 genes selected based on their selectivity and sensitivity to important hepatic receptors known to be modulated by environmental chemicals; importance in human hepatocyte functionality; and hepatotoxicity. […]
As to `Cc1cc(F)ccc1-c1cc(N2CC[C@@H](O)[C@H]2CO)ncc1N(C)C(=O)C(C)(C)c1cc(C(F)(F)F)cc(C(F)(F)F)c1`, the AC50 was 68.7 µM (active).
As for `O=C(O)c1ccccc1C(=O)OCc1ccccc1`, the outcome was inactive.
On the same count and under the same terms, next, `OCCO`: “inactive”; `Cc1ncc(CO)c(CO)c1O`: “inactive”.
On to `CCCCCCCCCC(=O)O`, for which the result was inactive.
On to `Cc1ccc(C(C)C)cc1`, for which the call was inactive.
On the same count and under the same terms, with `COc1cccc([C@H](O)C2CCN(CCc3ccc(F)cc3)CC2)c1OC` the entry was “inactive”; with `C[C@]12CC[C@@H]3c4ccc(O)cc4CC[C@H]3[C@@H]1CC[C@H]2O`, “inactive”; with `CN1C(=O)N(c2ccccc2Br)Cc2cnc(Nc3ccc4c(c3)OCC(CO)O4)nc21` (stereo not given), “inactive”.
For `Cc1cc2c(cc1C(F)(F)F)N(C(=O)Nc1ccc(Oc3cccnc3C)nc1)CC2`, the concentration at half-maximal activity (AC50) was 26.8 µM (active).
As for `CC(O)CC(C)(C)O` (stereo not given), the outcome was inactive.
With `Cc1oc2c(NC(=O)c3c(Cl)cccc3Cl)cccc2c1C(C)(C)O`, the AC50 was 70.8 µM (active).
On the same count and under the same terms, next, `O=C(Nc1ccc(Cl)cc1)Nc1ccc(Cl)c(Cl)c1`: 27.6 µM (active).
On to `O=C1O[C@H]([C@@H](O)CO)C(O)=C1O`, for which the molecule was classed as inactive.
On to `CCCCCCCC[Si](OCC)(OCC)OCC`, for which the call was inactive.
In the case of `O=C1CCC(C2CCCCC2)CC1`, the call was inactive.
For the molecule `CN(C)C(=O)C1(N2CCCCC2)CCN(CC[C@@]2(c3ccc(Cl)c(Cl)c3)CN(C(=O)c3ccccc3)CCO2)CC1`, the AC50 was 77.1 µM (active).
As to `CCCCCc1ccc(N)cc1`, the molecule was classed as inactive.
On the same count and under the same terms, next, `O=C=NCCCCCCN=C=O`: “inactive”; `CC[C@@H]1C[C@H](N(Cc2cc(C(F)(F)F)cc(C(F)(F)F)c2)C(C)=O)c2cc(C(F)(F)F)ccc2N1C(=O)OC(C)C`: “inactive”.
Consider `CC1(C)NC(=O)N(c2ccc([N+](=O)[O-])c(C(F)(F)F)c2)C1=O`, for which the call was inactive.
Turning to `CCCC(=O)OCCC(C)C`, the call was inactive.
As for `Oc1ccccc1`, the outcome was inactive.
Regarding `COc1ccc2cc(S(=O)(=O)N[C@H](CC(=O)N[C@H](Cc3ccc(CN4[C@H](C)CCC[C@@H]4C)cc3)C(=O)N(C)C(C)C)c3ccc4c(c3)OCO4)ccc2c1`, the AC50 is 24.3 µM (active).
With `NC(=O)c1nc(-c2cccc(-c3cc(F)ccc3OCC(F)(F)C(F)(F)F)c2)n[nH]1`, the call was inactive.
For the molecule `CC[C@H](NC(=O)c1cc(F)ccc1NS(=O)(=O)c1cccc2cccnc12)c1ccccc1`, the molecule was called inactive.
Consider `O=CCCCC=O`, for which the outcome was inactive.
For `Clc1ccccc1C(c1ccccc1)(c1ccccc1)n1ccnc1`, the AC50 is 25.2 µM (active).
The same measure, in the same setting: with `O=C(O)Cc1cc(I)c(Oc2ccc(O)c(I)c2)c(I)c1` the figure was 81 µM (active); with `CN(C)c1ccc(C(=C2C=CC(=[N+](C)C)C=C2)c2ccc(N(C)C)cc2)cc1`, 8.54 µM (active).
As for `Cc1ccc2oc(CN(Cc3ccccc3)C(=O)Nc3c(F)cc(F)cc3F)c(-c3ccc(Cl)cc3)c2c1`, the outcome was inactive.
Still for that read-out and setting: next, `O=c1ccc2ccccc2o1`: “inactive”.
The same measure, in the same setting: with `CC(C)(O)c1ccc(CNC(=O)c2cccnc2Oc2ccc3nonc3c2)cc1` the entry was “inactive”.
In the case of `CC(=O)N1CCN(c2ccc(OC[C@H]3CO[C@](Cn4ccnc4)(c4ccc(Cl)cc4Cl)O3)cc2)CC1`, the AC50 was 16.7 µM (active).
For `CCO[Si](CCCNC(N)=O)(OCC)OCC`, the result was inactive.
Take `COc1cc(C(=O)NC2CCN(C)CC2)ccc1Nc1ncc2c(n1)N(C1CCCC1)CC(F)(F)C(=O)N2C`: the AC50 was 26.3 µM (active).
Turning to `O=C1c2ccccc2C(=O)N1CCc1noc(-c2ccc(CN3CCCCCC3)s2)n1`, the molecule was classed as inactive.
Take `CC(C)(C)c1csc(-c2cc3cc(OCc4ccccc4CC(=O)O)ccc3o2)n1`: the AC50 was 32.8 µM (active).
Take `CCCCCCCCCCCC[N+](C)(C)C`: the AC50 is 82.4 µM (active).
As to `Cc1cccc2ccccc12`, the molecule was classed as inactive.
